In PubChem BioAssay (NCATS):
Results filed as inconclusive are left out. Where a call stands in place of a potency, no number is given. Activity calls are given as the source filed them. Calls come from the whole dose curve; as a rule, active = well fitted inhibition curve with a large enough effect; inconclusive = small, poorly fitted or top-dose-only effect; inactive = flat fitted curve, though single readings scatter.

System: MCC-26
Assay: qHTS assay to identify novel small-molecules to repurpose for Merkel cell carcinoma treatment (AID 1296009); note: nearly all actives have a fitted effect of over 60% in size
Conditions: MCC and control cell lines, CellTiter-Glo viability, 72 h; series mostly up to 46 µM
Method in brief: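 After compound transfer in DMSO, plates were kept 72 hr at 37 degree celsius. Luminescent ATP signal from CellTiter-Glo served as viability measure, normalized against DMSO and no-cell controls.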

How did the Potency turn out when `CC(C(=O)O)c1ccc(C(=O)c2ccccc2)s1` (stereo not drawn) was run?
Its Potency is “inactive”.

Which Potency does the source give for `CC(C)(C)c1nnc(NS(=O)(=O)c2ccc(N)cc2)s1` here?
The Potency was “inactive”.

For `Cc1c(Nc2ncccc2C(=O)O)cccc1C(F)(F)F`, which Potency is on record?
Its Potency is “inactive”.

`CO[C@@]1(NC(=O)Cc2cccs2)C(=O)N2C(C(=O)O)=C(COC(N)=O)CS[C@@H]21` was tested. Which Potency did it give?
The Potency was “inactive”.

With `COc1ccnc2c1CCCCC2S(=O)c1nc2ccccc2[nH]1` (stereo not drawn) as the molecule, how does the Potency read?
Its Potency is “inactive”.

How did the Potency turn out when `O=C(/C=C/c1ccccc1)NCCO` was run?
The Potency was “inactive”.

With `CCOc1ccc2nc(S(N)(=O)=O)sc2c1` as the molecule, how does the Potency read?
The Potency was “inactive”.

Which Potency does the source give for `Cc1ccc2c(n1)Oc1ccc(C(C)C(=O)OCC(=O)N(C)C)cc1C2` (stereo not drawn) here?
The Potency was “inactive”.
